Experimental data as given in ChEMBL document CHEMBL3988442, “University of Dundee, Small-Polar-MMV Screening Library” (2021).
Hit rate of the full screen: of about 48,000 compounds, about 13,000 (27%) showed an effect of 50% or more. Some of the results follow.

tested on: Wolbachia pipientis; assay: Anti-Wolbachia Cell-Based Screen; format: functional; design: scale not given: in the data most compounds retested in dose-response had high values; conditions: 5 µM

First: O=S(=O)(CCO)Cc1ccc(OC(F)F)cc1
Second: Cc1ccc(S(=O)(=O)n2ccc(C(=O)NCC(F)(F)F)c2)cc1
The “Percent Effect” value of the first is lower: -13.52% for the first, 31.33% for the second.

Compared with `COc1cccc(-c2noc(-c3ccc(NCCCN)nc3)n2)c1OC`, `COc1ccc(C(C)NC(=O)NCCNc2ccccn2)c(OC)c1` (stereo not drawn) is higher in “Percent Effect” value: -11.46% for the first, 23.68% for the second.

Compared with `O=C(Cn1cc(C2CC2)nn1)NC(c1ccc(Cl)cc1)C1CC1` (stereo not drawn), `CC(C)N1CCC(C(=O)N(C)CC(=O)c2ccc(O)cc2)CC1` is lower in “Percent Effect” value: -3.06% for the first, -30.04% for the second.

Compared with `CCc1nnc(N2CCN(c3ccccc3)C(=O)C2)o1`, `CCc1nnc(CN2CCN(c3cccc(OC)c3)C(=O)C2)o1` is higher in “Percent Effect” value: 1.843% for the first, 104.5% for the second.

Compared with `CCc1ccc(CN2CCN(c3cccc(OC)c3)C(=O)C2)nc1`, `CCc1ccc(CN2CCN(c3ccc(C#N)cc3)C(=O)C2)nc1` is lower in “Percent Effect” value: 111.5% for the first, -14.58% for the second.

Going from `COc1cccc(N2CCN(Cc3ncc[nH]3)CC2=O)c1` to `CN(C)c1ccc(CN2CCN(c3ccc(C#N)cc3)C(=O)C2)cn1`, the “Percent Effect” value rises from -4.353% to 27.75%.

Compared with `COc1ccc2c(=O)n(CC3CC3)ccc2c1OC`, `COCCN1CCC(C(=O)N(C)Cc2c[nH]c3ccc(C)cc23)C1` (stereo not drawn) is lower in “Percent Effect” value: 8.638% for the first, -13.06% for the second.

Going from `CCn1cnnc1CNC(=O)NC(C)c1cccs1` (stereo not drawn) to `CC(NC(=O)NCc1ccccn1)c1cccs1` (stereo not drawn), the “Percent Effect” value rises from 5.383% to 95.38%.

Going from `CC(C)C(NC(=O)NCCNc1ccccn1)c1cccs1` (stereo not drawn) to `CC(NC(=O)NCCNc1ccccn1)c1cccs1` (stereo not drawn), the “Percent Effect” value rises from -3.383% to 84.24%.

First: O=C(O)C(F)(F)F.O=S(=O)(C1CC1)N1CC[C@]2(C[C@@H](Oc3ccccn3)CO2)C1
Second: O=C(O)C(F)(F)F.O=C([C@@H]1COC[C@H]2CN(c3ccncn3)C[C@H]21)N1CCCC1
The “Percent Effect” value of the first is lower: -7.855% for the first, -1.455% for the second.

Compared with `CN(C)c1ncc(CNS(=O)(=O)c2cc(F)ccc2Cl)n1C`, `Cc1ccc(C(=O)Nc2cn[nH]c2)cc1C` is lower in “Percent Effect” value: -4.152% for the first, -10.82% for the second.

Compared with `CN1CCC2(CCN(CC3CC3)CC2)C1=O.O=C(O)C(F)(F)F`, `CC(C)C(=O)N1CCC2(CN(CC3CCCC3)C2)C1.O=C(O)C(F)(F)F` is lower in “Percent Effect” value: -0.5297% for the first, -3.433% for the second.

First: CN1CCN(C2COC3(CCN(CC4CC4)CC3)C2)CC1.O=C(O)C(F)(F)F.O=C(O)C(F)(F)F.O=C(O)C(F)(F)F (stereo not drawn)
Second: CN(C)C(=O)C1CCN(C2CCN(CC3CC3)CC2)CC1.O=C(O)C(F)(F)F.O=C(O)C(F)(F)F
The “Percent Effect” value of the first is lower: -10.32% for the first, 109% for the second.

Going from `CN(C)C(=O)C1CCN(C2CCN(CC3CCC3)CC2)CC1.O=C(O)C(F)(F)F.O=C(O)C(F)(F)F` to `CCN1CCC(N2CCC(C(=O)N(C)C)CC2)CC1.O=C(O)C(F)(F)F.O=C(O)C(F)(F)F`, the “Percent Effect” value falls from 115.1% to 104.7%.

First: CN(C)C(=O)CN1CC[C@H]2CN(C3CCOCC3)C[C@@H]2C1=O.O=C(O)C(F)(F)F
Second: CC(C)CN1CCC(N2CCC(C(=O)N(C)C)CC2)CC1.O=C(O)C(F)(F)F.O=C(O)C(F)(F)F
The “Percent Effect” value of the first is lower: -33.67% for the first, 126.3% for the second.

First: CCc1nc(CN2CCC(C(=O)N(C)C)CC2)cs1
Second: CN(C)C(=O)C1CCC2(CCN(Cc3cnn(C)c3)CC2)C1.O=C(O)C(F)(F)F (stereo not drawn)
The “Percent Effect” value of the first is higher: -2.315% for the first, -4.25% for the second.

Compared with `CC(C)CN1CC[C@@H]2[C@H](CC1)N(C(=O)c1ccccc1)CCS2(=O)=O.O=C(O)C(F)(F)F`, `CC(C)CN1CC[C@@H]2[C@@H]1CCN2C(=O)N1CCCC1.O=C(O)C(F)(F)F` is higher in “Percent Effect” value: -7.451% for the first, -1.369% for the second.

Going from `CN(C)Cc1cn2c(n1)CN(CC1CCCC1)CC2.O=C(O)C(F)(F)F.O=C(O)C(F)(F)F` to `CN1CCC(N2CCC(C(=O)N(C)C)CC2)CC1.O=C(O)C(F)(F)F.O=C(O)C(F)(F)F`, the “Percent Effect” value rises from -16.91% to 107.5%.

Compared with `CN1CC(=O)N(c2ccsc2)CC12CCN(S(C)(=O)=O)C2.O=C(O)C(F)(F)F` (stereo not drawn), `CC(C)N1CCC(N2CCC(C(=O)N(C)C)CC2)CC1.O=C(O)C(F)(F)F.O=C(O)C(F)(F)F` is higher in “Percent Effect” value: -22.3% for the first, 105.3% for the second.

Compared with `O=C(C1CCC2(CCN(CC3CCOCC3)CC2)O1)N1CCCCO1.O=C(O)C(F)(F)F` (stereo not drawn), `CN1CCN(C2CCN(C(=O)CCC3CCCC3)CC2)CC1.O=C(O)C(=O)O` is higher in “Percent Effect” value: -16.72% for the first, 6.776% for the second.

First: Cc1nc[nH]c1CN1C[C@@H]2CC[C@H](C1)N(C(=O)CCNS(C)(=O)=O)C2
Second: O=C(COCC1CCCCO1)N1CCN(Cc2ccccc2F)C(=O)C1 (stereo not drawn)
The “Percent Effect” value of the first is higher: -6.405% for the first, -11.31% for the second.

Compared with `N#CC1C(=O)Nc2c(cnn2C2CCCC2)C12CCCC2` (stereo not drawn), `CCn1nc2c(cc1=O)CN(CC1CCCCO1)CC2` (stereo not drawn) is lower in “Percent Effect” value: 15.25% for the first, -5.782% for the second.

First: CC(C)CNC(=O)C(C)N1CCN(C2CCN(C(C)C)CC2)CC1 (stereo not drawn)
Second: N[C@@H]1c2ccccc2C2(CCN(C(=O)c3ccc(CO)o3)CC2)[C@H]1O
The “Percent Effect” value of the first is lower: -39.91% for the first, 13.24% for the second.

Compared with `CCOc1cc(CNCc2nc(C)cc(=O)[nH]2)c(Cl)cc1OC(C)C`, `CCN(Cc1noc(C)n1)C(=O)CCc1scnc1C` is higher in “Percent Effect” value: -17.65% for the first, 1.92% for the second.
